In all, about 33,000 sequences were measured (“E-score (-0.5 to 0.5)”: median about -0.0014, highest 2% from about 0.25 on). Only a selection was taken, and the highest values are over-represented in it overall.
Target: T1, Cad1 (UniProt P24813)
T1 sequence: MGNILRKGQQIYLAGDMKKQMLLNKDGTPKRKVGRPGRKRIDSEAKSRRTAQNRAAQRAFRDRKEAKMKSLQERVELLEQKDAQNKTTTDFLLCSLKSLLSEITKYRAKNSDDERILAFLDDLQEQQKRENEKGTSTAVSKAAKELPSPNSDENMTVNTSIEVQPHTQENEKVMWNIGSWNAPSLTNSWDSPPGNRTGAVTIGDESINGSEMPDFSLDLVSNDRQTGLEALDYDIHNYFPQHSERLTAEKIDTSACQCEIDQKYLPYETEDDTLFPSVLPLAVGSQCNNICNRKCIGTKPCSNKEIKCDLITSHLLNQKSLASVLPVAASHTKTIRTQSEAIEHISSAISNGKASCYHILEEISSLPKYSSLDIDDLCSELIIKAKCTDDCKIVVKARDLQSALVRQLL
Test: PBM E-score (8-mer binding enrichment) (E-score (-0.5 to 0.5)); higher = stronger / more preferred TF binding
Settings: protein concentration: 100 nM; construct: GST-full length
Outline: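 GST-tagged yeast TFs (full-length or DNA-binding domain) were made by PURExpress in vitro transcription/translation and applied at about 100-200 nM to universal all-10-mer Agilent arrays. The arrays were made double-stranded by primer extension, on fresh or once-stripped slides. Bound protein was detected with fluorescent anti-GST, and scans were normalised with masliner. Each ungapped eight-base word, pooled with its reverse complement, received an E-score (modified Wilcoxon-Mann-Whitney statistic) from the Universal PBM Analysis Suite.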

Row | Sequence | PBM E-score
1 | CGCGATGC | -0.0576
2 | GGATATTA | 0.163
3 | ATGTAATA | 0.334
4 | AACTTGGG | -0.0849
5 | AACCCCAA | 0.113
6 | AAACCCAG | 0.0892
7 | CGCAGATC | 0.098
8 | ATTTAGGA | 0.0482
9 | CTCCATGA | 0.0675
10 | TCTTAACA | 0.0995
11 | GACTTATA | 0.214
12 | ATGGTCTC | 0.102
13 | ACTGTAAT | 0.111
14 | AACTTGAT | 0.268
15 | CTTGCTAA | -0.13
16 | GAGTAATA | 0.198
17 | AAAATTAA | 0.209
18 | CATCGTGC | 0.162
19 | AACCAAAC | -0.102
20 | GATTACAC | 0.156
21 | CCGATCGA | 0.0111
22 | AACCAATC | 0.0878

Row | Sequence | PBM E-score
23 | CTCCGCAG | 0.00742
24 | CATATTAA | 0.272
25 | GTTACTCA | 0.182
26 | ATGAAAAG | 0.0321
27 | CTGTAGCC | -0.0863
28 | ATGACGTC | 0.0734
29 | AATAAAAA | 0.264
30 | GATTACTA | 0.392
31 | ACATTGGT | 0.0584
32 | AAATAATC | 0.198
33 | AATCGTGC | 0.276
34 | ACAGAAAA | 0.281
35 | TATAGTAA | 0.294
36 | AGCTCCAG | -0.181
37 | CATATAAA | 0.0106
38 | ATGACAAG | 0.127
39 | ATCGCGAG | 0.264
40 | CACTAGAC | -0.0989
41 | GCCGCAAC | 0.0201
42 | ACTGACTA | 0.116
43 | GGCACACC | -0.298
44 | AAAATTCG | 0.201

Row | Sequence | PBM E-score
45 | CCGGACTA | -0.0508
46 | CCAATCGC | 0.0869
47 | AATATCGT | 0.272
48 | AATAGCGC | 0.269
49 | TAACCCGA | -0.00699
50 | GGACTTGA | -0.232
51 | CTTAATAA | 0.383
52 | CCCTTGAC | -0.197
53 | TAGAACTA | 0.0157
54 | CAGATGCC | -0.141
55 | CGATTCTC | 0.0405
56 | CCGCATTA | 0.172
57 | CTTCGCGC | 0.263
58 | AAGTATGG | 0.00171
59 | CAGTTGGG | -0.0373
60 | AGCGCGCC | 0.082
61 | AGCGCTGA | 0.258
62 | ACGCCCAT | -0.0524
63 | AAGCGACT | -0.0195
64 | CTAGAGAC | -0.243
65 | GAATATTA | 0.227
66 | ATAGGCAT | -0.202

Row | Sequence | PBM E-score
67 | GATAGTAA | 0.156
68 | TCTTATAA | 0.0694
69 | AATTACAC | 0.148
70 | GTAGATAA | 0.251
71 | GGGGTTCA | -0.191
72 | ACGCGCGG | 0.136
73 | GCTGACTA | 0.335
74 | TCCTCACA | -0.115
75 | AGCACACT | -0.0625
76 | AATTTTAT | 0.295
77 | CGTTAGTA | 0.289
78 | CCAATTGG | 0.263
79 | CTAAGCAG | -0.078
80 | ACAATACA | 0.0445
81 | CTTAATTA | 0.152
82 | AAGTCCTC | -0.0441
83 | CTCACTGA | -0.0364
84 | AAATCGTC | 0.0296
85 | AAGCGCTC | 0.0197
86 | CTCGCTCA | 0.138
